Reference: ChEMBL document CHEMBL3988442, “University of Dundee, Small-Polar-MMV Screening Library” (2021)
Among all 48,000 compounds or so, about 13,000 (27%) showed an effect of 50% or more. The list shows a part of the results.

system: Wolbachia pipientis; test: Anti-Wolbachia Cell-Based Screen; format: functional; set-up: scale not given: in the data most compounds retested in dose-response had high values; conditions: 5 µM

Compound | Percent Effect [%]
NC(=O)c1csc(N2CCCC(c3nc4ccccc4[nH]3)C2)n1 (stereo unspecified) | 1.485
CC(C)NC(=O)N1CCC2(CC1)Cc1ccccc1CNC2=O | 106.4
CC(CCS(C)(=O)=O)NC(=O)NCc1ccc2ccccc2c1 (stereo unspecified) | -7.499
COc1cc(Cl)cc(CN2CCCC(N3CCCC3)C2)c1OC (stereo unspecified) | 116
CCc1ccccc1C(=O)N1C[C@@H](CN2CCOCC2)[C@@H](CO)C1 | -4.214
CC(C)c1nc(CNC(C(=O)N2CCOCC2)C(C)C)no1 (stereo unspecified) | -8.871
CCN(CC)C(=O)c1c(Br)cnn1CC | 113.9
CCNC(=O)CCS(=O)(=O)Cc1ccn(-c2cccc(F)c2)n1 | -7.781
COc1ccccc1S(=O)(=O)N1CCC2(CC1)OCCCC2O (stereo unspecified) | 6.351
O=C(CCN1CCCC1=O)NCc1cccnc1Oc1ccccc1 | -4.21
COc1ccc(CNC2CCC(O)CC2)cc1OCCCC#N (stereo unspecified) | 107.9
Cc1cnn(CC2CCCCN2C(=O)c2ccc3[nH]nnc3c2)c1 (stereo unspecified) | -1.412
CC1CCN(C(=O)CSCc2noc(C(C)C)n2)CC1 | -0.6667
COCCC1(C(=O)O)CCN(c2cc(C)c3ccccc3n2)CC1 | -3.456
COCCCN(C)C(=O)c1nnn(-c2ccccc2Cl)c1C | -5.685
COc1cccc(CN2CCCCC2Cn2nc(C)nc2C)c1 (stereo unspecified) | 129.9

Compound | Percent Effect [%]
COC(=O)C(O)C1CCN(CCc2ccncc2)CC1 (stereo unspecified) | -5.946
O=C(Nc1cccnc1)C1CCCN(c2cc(-n3cccn3)ncn2)C1 (stereo unspecified) | -6.997
Cc1noc(C)c1CC(=O)NCCN1CCN(S(C)(=O)=O)CC1 | -3.578
O=C(Cc1cccc(F)c1)N1CCCCC1c1ccn2ccnc2n1 (stereo unspecified) | 7.751
CC(O)CN1CCN(C(=O)c2ccc(N(C)C)nc2)CC1 (stereo unspecified) | 3.143
CN(C)CCn1c2c(ccc1=O)CCN(C(=O)c1ccoc1)CC2.O=C(O)C(F)(F)F | 107.6
COCCOc1ccccc1NC(C)C(=O)NC(=O)NC(C)(C)C (stereo unspecified) | 2.141
O=C(CCn1cnnc1)N1CCCC(c2ncc[nH]2)C1 (stereo unspecified) | -20.34
Cc1ccc(OCC(=O)Nc2ncccc2OC(F)F)cc1 | -8.184
CCC(C)N(Cc1ccncc1)Cc1ccc(-n2cccn2)cc1 (stereo unspecified) | -9.551
Cc1ccc(O)c(C(=O)N2CCCC2CC(=O)c2cnn(C)c2)c1 (stereo unspecified) | -14.12
Cc1ccc(CN(C)Cc2nc3c(cnn3C)c(=O)[nH]2)o1 | 10.6
Cc1nnc2n1CC(CNCc1nc(-c3ccsc3)no1)CC2 (stereo unspecified) | -10.67
O=C(Nc1cc(C(F)(F)F)c[nH]c1=O)C1CCNCC1 | 76.16
CNc1cncc(C2CCCN2Cc2ccnc(N3CCCC3)n2)n1 (stereo unspecified) | 113.8
